High-throughput results deposited in PubChem BioAssay by several laboratories.
MCL1-BIM inh: inhibitors of human MCL1 binding to BIM-BH3 peptide. GST-MCL1 / FITC-Bim-BH3 fluorescence polarization. inhibition, % at 10.9 µM. actives 0.68% (n = 320,000). AID 2057;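 active means inhibition above the mean inhibition of all tested compounds plus 3 SD, set per campaign, cut at about 40% in these data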;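 further: higher means more loss of mP so more displacement of Bim peptide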
Target sequence (Q07820 whole entry, looked up): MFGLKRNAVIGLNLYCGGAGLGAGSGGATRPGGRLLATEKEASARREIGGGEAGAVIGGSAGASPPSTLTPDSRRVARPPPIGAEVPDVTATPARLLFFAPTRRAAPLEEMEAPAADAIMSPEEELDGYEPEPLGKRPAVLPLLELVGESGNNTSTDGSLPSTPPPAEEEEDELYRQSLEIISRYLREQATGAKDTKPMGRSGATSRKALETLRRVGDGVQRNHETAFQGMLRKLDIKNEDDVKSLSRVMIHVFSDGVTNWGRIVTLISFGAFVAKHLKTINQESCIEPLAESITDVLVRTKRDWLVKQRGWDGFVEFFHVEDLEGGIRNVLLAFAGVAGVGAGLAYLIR
L929 necroptosis: L929 zVAD cell death inhibition | L929 zVAD necroptosis rescue, ATP luminescence, 24 h; with zVAD 60 µM | viability rescue, % at 10 µM | actives 0.38% (n = 220,000) | AID 1377;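 active means activation, scaled between plate controls, above about 75%, limit read from the data; inactive means activation under that limit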
TNF death inh: blocks TNF-alpha induced death of Jurkat FADD-/- cells; actives 0.068% (n = 220,000); Jurkat FADD-/- TNF necroptosis rescue, ATP luminescence, 24 h; 0 = TNF only, 100 = no-TNF cells; AID 463075; activation (protection from cell death), % at 10 µM;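 active means activation, meaning protection from cell death, of at least 50% relative to plate controls; inactive means activation below 50%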;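 further: necroptosis triggered by 40 ng/mL TNF-alpha added together with compound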
Mcl1 Noxa PPI: disrupts binding of human Mcl-1 to Noxa peptide; Q07820; TR-FRET Mcl-1/Noxa peptide binding, 2 h; inhibition, % at 21.7 µM; actives 1.5% (n = 220,000);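 active means compounds that cut the protein-peptide binding signal by more than 50% relative to plate controls in a single-dose test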;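 further: His-tagged Mcl-1 with rhodamine Noxa BH3 peptide and terbium anti-His antibody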
Bim-Mcl-1: inhibitors of Bim-Mcl-1 interaction, human; actives 0.1% (n = 190,000); Q07820; inhibition, % at 10 µM; Bead-based flow cytometry, Bim peptide-Mcl-1 binding; in the data active means inhibition above about 40%
Mcl1 Bid PPI: disrupts binding of human Mcl-1 to Bid peptide; Q07820; TR-FRET Mcl-1/Bid-Dy647 peptide binding, 1536-well; inhibition, % at 21.7 µM; actives 0.97% (n = 220,000);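 active means compounds that cut the binding signal by more than half at the single screening dose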;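 further: His-tagged Mcl-1 with europium anti-His antibody binding Bid BH3 peptide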
Numbers stand for hits; – = inactive; · = not tested or not shown; + = active, no number; ! = a repeat was not active. This is a sample that favours compounds with a hit; in the whole collection about 2.4% have one here.

SMILES	MCL1-BIM inh	L929 necroptosis	TNF death inh	Mcl1 Noxa PPI	Bim-Mcl-1	Mcl1 Bid PPI
CCCc1cc(=O)[nH]c(SCC(=O)N2CCc3ccccc3C2)n1	–	·	·	·	·	·
COc1ccc(NC(=S)NNc2ccc(S(=O)(=O)Nc3ccccc3C(=O)O)cc2[N+](=O)[O-])cc1	–	–	–	88	·	73
O=C(NCc1nc2ncc(Br)cc2[nH]1)c1ccccc1	–	–	–	–	–	73
O=C(O)c1ccc2nc(-c3ccco3)c(-c3ccco3)nc2c1	·	–	–	80	–	–
CCOCCCNC(=S)N1CCC(NC(=O)C23CC4CC(CC(C4)C2)C3)CC1	–	–	–	–	–	–
CCN(Cc1ccccc1)c1ccc(/C=N/N2CCOCC2)cc1	–	–	–	64	–	–
Cc1ccc(NC(=O)CN(C)C(=O)c2cccc(Br)c2)cc1	–	·	·	·	·	·
Oc1[nH]c2ccc(Br)cc2c1N=NC(=S)Nc1ccc(F)cc1	–	–	–	–	·	–
CCCn1nc([N+](=O)[O-])c(C(C#N)c2nc3ccccc3o2)c(Cl)c1=O (stereo not drawn)	–	–	–	60	–	–
COc1ccc2nc(NC(=O)/C=C/c3ccc4c(c3)OCO4)sc2c1	–	–	–	–	–	51.4
O=C(O)COc1ccc(Br)cc1/C=C1/SC(=O)N(CC(=O)N2CCCC2)C1=O	–	–	–	–	–	–
CC(C)CN1CCC(Oc2cccc(C(=O)NCCc3ccccc3)c2)CC1	–	·	·	·	·	·
CCN(CC)S(=O)(=O)c1ccc(C(=O)OC2CCCCC2CN(C)C)cc1 (stereo not drawn)	–	–	–	–	–	51
CS(=O)(=O)c1ccc2nc(NC(=O)Nc3cccc(Cl)c3)sc2c1	–	83.5	–	–	–	–
O=C1CCCC2=C1C(c1ccccc1)C1C(=O)c3ccccc3C1=N2 (stereo not drawn)	–	–	–	58.3	–	–
COc1ccc(NC(=O)c2cc3sccc3n2Cc2ccc(F)cc2)cc1OC	–	–	–	–	–	58
COc1ccccc1CNc1nc(-c2cc(C)n(C)c2C)cs1	·	–	–	90	–	65
CCN(CC(=O)Nc1ccc(OC)cc1)C(=O)c1ccc(N2CCCC2=O)cc1	–	·	·	·	·	·
COc1ccccc1C(CNC(=O)CNC(=O)c1ccccc1Cl)N1CCCC1 (stereo not drawn)	–	·	·	·	·	·
Cc1ccccc1NS(=O)(=O)c1ccc2[nH]cc(C(=O)N(C)Cc3ccco3)c(=O)c2c1	–	–	–	–	–	51
CNc1c(N)n(Cc2ccccc2)c(=O)[nH]c1=O	43.0	–	–	–	–	–
Nc1ccccc1-c1ccccc1N	–	–	–	–	–	–
CCCCN(CC)S(=O)(=O)c1ccc(C(=O)N=c2sc3cc(NC(C)=O)ccc3n2C)cc1	–	–	–	–	–	–
O=C1c2ccccc2C(=O)c2c([N+](=O)[O-])ccc(O)c21	–	–	–	–	·	–
O=C(O)c1c[nH]c2c(C(F)(F)F)cccc2c1=O	–	–	–	–	–	53
SMILES	MCL1-BIM inh	L929 necroptosis	TNF death inh	Mcl1 Noxa PPI	Bim-Mcl-1	Mcl1 Bid PPI
NC(=O)C1CCCN(Cc2c(C(=O)N3CCc4ccccc4C3)nc3ccc(Cl)cn23)C1 (stereo not drawn)	–	·	·	·	·	·
Cc1cccc(C(=O)NC(=S)NNC(=O)c2ccc(Cl)cc2)c1	–	–	–	88.0	–	–
COc1ccc(C(=O)Nc2cccc(C)c2)cc1S(=O)(=O)N1CCOCC1	–	–	–	–	–	76
Cc1ccccc1-n1c(SCc2c(C)noc2C)nnc1-c1ccncc1	–	–	–	–	–	–
COc1ccc(C(=O)NCC(c2ccco2)N2CCc3ccccc32)c(OC)c1 (stereo not drawn)	–	·	·	·	·	·
Cc1ccc(-c2cc(C(=O)N/N=C/c3cccnc3)n[nH]2)o1	–	–	–	–	–	–
CCN1CCc2c(sc(NC(=O)Cc3ccccc3)c2C(N)=O)C1	–	·	·	·	·	·
CN(C)C1=NCCN1CC1CCCCCC1	–	·	·	·	·	·
COc1ccccc1Oc1c(C)oc2c(CN3CCN(CCO)CC3)c(O)ccc2c1=O	112.5	–	–	–	–	–
Cc1c(OCC(=O)N[C@@H](Cc2c[nH]c3ccccc23)C(=O)O)ccc2c1oc(=O)c1ccccc12	–	·	·	·	·	·
COc1ccccc1C(=O)NCC(=O)NCCc1ccc(Cl)cc1	–	·	·	·	·	·
Cc1csc(CCc2nc(C)cs2)n1	–	–	–	–	–	100
CC(=O)Nc1cc2nc(C)n(Cc3ccccc3[N+](=O)[O-])c2nc1C	–	·	·	·	·	·
CC(=O)c1ccc(OCC(O)CN2CCOCC2)cc1 (stereo not drawn)	–	–	–	64.4	–	–
COc1cc(OC)cc(C(=O)N[C@H](C(=O)Nc2cccc(S(=O)(=O)N3CCCC3)c2)C(C)C)c1	–	–	–	–	·	–
CCCN(CC1CCCO1)C(=O)CCc1nnc(CCc2ccc(OC)cc2)o1 (stereo not drawn)	–	·	·	·	·	·
O=C(NNC(=S)NC(=O)c1sc2ccccc2c1Cl)c1ccc(Cl)cc1	–	–	–	53.4	–	–
COc1cccc2c(=O)c3ccccc3oc12	–	–	–	–	–	54.6!
CCOc1ccc(S(=O)(=O)Nc2nc3ccccc3nc2-n2ccc(=NC(=O)c3cccs3)cc2)cc1	–	–	–	–	–	–
O=C(Nc1ccc(Cl)cn1)C1COc2ccccc2O1 (stereo not drawn)	–	–	88.9	–	–	–
COc1ccccc1NC(=O)C(C)OC(=O)c1cccc(-n2cnnn2)c1 (stereo not drawn)	–	·	·	·	·	·
COc1ccc2nc(NC(=O)Nc3cccc4ccccc34)sc2c1	–	–	–	75.2	–	–
COc1cc(/C=C2\C(=O)NN(c3ccccc3)C2=O)cc([N+](=O)[O-])c1O	–	–	–	51	–	–
Cc1ccc(NC(/C=C/N(C)C)=C/C(=O)C(F)(F)F)c(C)c1	–	–	–	–	–	–
CC(=O)NC1=C(NC2CCS(=O)(=O)C2)C(=O)c2ccccc2C1=O (stereo not drawn)	–	–	–	94	–	–
SMILES	MCL1-BIM inh	L929 necroptosis	TNF death inh	Mcl1 Noxa PPI	Bim-Mcl-1	Mcl1 Bid PPI
CCc1ccc2c(CN(CC)Cc3nc4ccccc4c(=O)[nH]3)cc(=O)oc2c1	–	–	–	–	–	90
Cc1noc(C)c1COc1ccc(C(=O)Nc2cccnc2)cc1	·	–	–	53	–	–
C/C(=N\Nc1ccc(Cl)c(C(=O)O)c1)c1ccc(N2CCOCC2)cc1	–	·	·	·	·	·
Cn1c(N)c(C(=O)COC(=O)c2cc(-c3ccccc3)nc3ccccc23)c(=O)n(Cc2ccccc2)c1=O	–	–	–	–	–	–
O=C1NCC(O)=C1C=NCCCO	–	–	–	–	–	–
CCOC(=O)Cc1csc(NC(=O)c2sc3nc4ccc(CC)cc4cc3c2N)n1	–	–	–	89	–	91
